About 8,800 targets were measured; listed, in parts, are those with a hit and a random draw of the rest. About 0.5% of all pairs of compound and target were hits.
Assays:
Experiment in all cases: log2 fold change, soluble protein after heating vs DMSO (PISA); higher = thermal stabilisation; K562 lysate, 10 uM; active = over 0.2 and 3.5 SD of the protein, either way, in both replicates (recomputed)
[1] = compound: C=CC(=O)N1CCC[C@@H](n2nc(-c3ccc(Oc4ccccc4)cc3)c3c(N)ncnc32)C1 [ibrutinib]
Summary of the method: (§1)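 Values give the log-two fold change in thermal stability against solvent controls, from duplicates. Crude K562 extract at 1 mg/mL protein, made by dounce homogenisation in PBS pH 7.4 with 1 mM MgCl2, was treated with 10 μM compound for 30 min. After 3 min heating across 48°C-58°C, aliquots were pooled, adjusted to 0.5% NP-40 at 4°C and centrifuged at 21,000xg for 90 min. The supernatant was measured by TMTpro 16plex LC-MS/MS with channel sums equalised.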

[2] = compound: CC(=O)c1cnc2ccc(-c3cc(Cl)c(O)c(Cl)c3)nc2c1N[C@H]1CC[C@H](CN(C)C)CC1
Summary of the method: as §1

[3] = compound: CC(C)(C)Cn1c(N)nc2ccc(-c3[nH]c(C(C)(C)C)nc3-c3ccc(F)cc3)nc21 [ralimetinib]
Summary of the method: as §1

[4] = compound: CC(C)(O)CC(=O)NCCn1ccc2ncnc(Nc3ccc(Oc4cccc(C(F)(F)F)c4)c(Cl)c3)c21
Summary of the method: as §1

[5] = compound: CC(C)C1=C2N=C(C=C(N2N=C1)NCC3=CC=CC=C3)NCCCCCCN
Summary of the method: as §1

[6] = compound: CC1=C(C(CC(=O)N1)C2=CC=C(C=C2)C(F)(F)F)C(=O)NC3=C(C=C4C(=C3)C=NN4)F
Summary of the method: as §1

[7] = compound: CC1=C(C2=C(C=C1)C(=O)C3=CC=CC=C3N2CCCN)C
Summary of the method: as §1

[8] = compound: CC1=C(C=C(C=C1)NC(=O)C2=CC(=CC=C2)C(C)(C)C#N)NC3=CC4=C(C=C3)N=CN(C4=O)C
Summary of the method: as §1

[9] = compound: CC1=C(C=C(C=C1)NC(=O)C2=CC(=CC=C2)N(C)C)NC(=O)C3=CC=C(C=C3)O
Summary of the method: as §1

[10] = compound: CC1=CC=C(C=C1)SC2=C3C=C(SC3=CN=C2)C(=O)N
Summary of the method: as §1

[11] = compound: CCCS(=O)(=O)Nc1ccc(F)c(C(=O)c2c[nH]c3ncc(-c4ccc(Cl)cc4)cc23)c1F [vemurafenib]
Summary of the method: as §1

[12] = compound: CCCS(=O)(=O)Nc1ccc(F)c(C(=O)c2c[nH]c3ncc(Cl)cc23)c1F
Summary of the method: as §1

[13] = compound: CCN(CCCOc1ccc2c(Nc3cc(CC(=O)Nc4cccc(F)c4)[nH]n3)ncnc2c1)CCOP(=O)(O)O [barasertib]
Summary of the method: as §1

[14] = compound: CC[C@@H]1C(=O)N(C)c2cnc(Nc3ccc(C(=O)NC4CCN(C)CC4)cc3OC)nc2N1C1CCCC1
Summary of the method: as §1

[15] = compound: CC[C@@H]1C(=O)N(C)c2cnc(Nc3ccc(C(=O)N[C@H]4CC[C@H](N5CCN(CC6CC6)CC5)CC4)cc3OC)nc2N1C(C)C [volasertib]
Summary of the method: as §1

[16] = compound: CCn1c(C(=O)N(C2CC2)C2CC2)cc2c3c(ncn3C)c(Nc3cc(C)n(C)n3)nc21
Summary of the method: as §1

[17] = compound: CCn1cc(-c2ccnc3[nH]c(-c4cccc(CN(C)C)c4)cc23)c(-c2ccc(NC(=O)N(C)C)cc2)n1
Summary of the method: as §1

[18] = compound: CN1CCC(CNc2ccc3ncc(-c4cccc(OC(F)(F)F)c4)n3n2)CC1
Summary of the method: as §1

[19] = compound: CN1CCN(CCOc2cc(OC3CCOCC3)c3c(Nc4c(Cl)ccc5c4OCO5)ncnc3c2)CC1 [saracatinib]
Summary of the method: as §1

[20] = compound: CN1CCN(c2nc(C3=C(c4c[nH]c5ccccc45)C(=O)NC3=O)c3ccccc3n2)CC1 [sotrastaurin]
Summary of the method: as §1

Measured: log2 fold change

DOCK7 (UniProt Q96N67)
inactive: [1] -0.117 | [2] -0.009 | [3] 0.077 | [4] -0.054 | [5] 0.021 | [6] 0.03 | [7] -0.078 | [8] 0.009 | [9] 0.065 | [10] -0.028 | [11] 0.045 | [12] 0.021 | [13] 0.027 | [14] -0.057 | [15] -0.01 | [16] 0 | [17] -0.068 | [18] -0.041 | [19] -0.028 | [20] 0.02

CYCS (UniProt P99999)
inactive: [1] 0.027 | [2] 0.024 | [3] 0 | [4] 0.004 | [5] -0.016 | [6] -0.05 | [7] -0.005 | [8] 0.012 | [9] -0.015 | [10] 0.031 | [11] -0.011 | [12] -0.001 | [13] -0.01 | [14] 0.061 | [15] 0.041 | [16] 0.018 | [17] -0.025 | [18] 0.052 | [19] 0.008 | [20] -0.017

DGCR8 (UniProt Q8WYQ5)
inactive: [1] 0.031 | [2] -0.049 | [3] 0.014 | [4] -0.014 | [5] 0.015 | [6] 0.02 | [7] -0.018 | [8] -0.219 | [9] 0.071 | [10] -0.006 | [11] -0.022 | [12] 0.031 | [13] 0.062 | [14] -0.046 | [15] -0.021 | [16] 0.015 | [17] -0.052 | [18] 0.066 | [19] 0.042 | [20] 0.04

COPZ1 isoform 4 (UniProt P61923)
inactive: [1] 0.123 | [2] 0.007 | [3] 0 | [4] 0.013 | [5] 0.02 | [6] -0.054 | [7] 0.037 | [8] 0.03 | [9] -0.012 | [10] 0.117 | [11] -0.054 | [12] -0.004 | [13] 0.111 | [14] 0.022 | [15] 0.019 | [16] 0.004 | [17] -0.015 | [18] -0.187 | [19] 0.018 | [20] 0.01

CHEK2 (UniProt O96017)
inactive: [1] 0.04 | [2] -0.043 | [3] -0.011 | [4] 0.081 | [5] 0.211 | [6] 0.013 | [7] -0.002 | [8] -0.041 | [9] 0.073 | [10] 0.013 | [11] -0.059 | [12] 0.042 | [13] 0.087 | [14] -0.06 | [15] -0.044 | [16] 0.051 | [17] 0.08 | [18] -0.057 | [19] -0.036 | [20] 0

COQ8A (UniProt Q8NI60)
Sequence of UniProt Q8NI60 (Q8NI60 whole entry, looked up): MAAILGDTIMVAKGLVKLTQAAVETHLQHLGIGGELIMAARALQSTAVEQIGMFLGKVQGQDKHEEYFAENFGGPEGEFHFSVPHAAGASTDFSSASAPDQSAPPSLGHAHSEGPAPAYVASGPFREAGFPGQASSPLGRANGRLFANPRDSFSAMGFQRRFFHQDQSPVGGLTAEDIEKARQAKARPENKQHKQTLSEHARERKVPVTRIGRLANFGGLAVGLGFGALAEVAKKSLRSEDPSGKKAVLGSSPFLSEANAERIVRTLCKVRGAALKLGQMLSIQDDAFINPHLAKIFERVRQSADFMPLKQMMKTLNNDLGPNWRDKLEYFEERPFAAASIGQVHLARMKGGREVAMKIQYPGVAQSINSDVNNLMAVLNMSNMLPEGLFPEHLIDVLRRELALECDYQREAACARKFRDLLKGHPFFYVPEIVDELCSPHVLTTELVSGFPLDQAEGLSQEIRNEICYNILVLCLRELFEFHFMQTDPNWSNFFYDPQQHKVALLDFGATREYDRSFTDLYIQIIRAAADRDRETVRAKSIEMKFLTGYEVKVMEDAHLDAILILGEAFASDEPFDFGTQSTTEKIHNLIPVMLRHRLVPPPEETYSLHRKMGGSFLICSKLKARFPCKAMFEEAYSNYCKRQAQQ
active: [2] 0.611 | [18] 0.573 | [19] 0.697
inactive: [1] -0.061 | [3] 0.143 | [4] 0.115 | [5] -0.009 | [6] -0.139 | [7] -0.074 | [8] -0.04 | [9] 0 | [10] -0.068 | [11] 0.036 | [12] -0.009 | [13] 0.134 | [14] 0.026 | [15] -0.026 | [16] -0.029 | [17] -0.214 | [20] 0.016

COG2 (UniProt Q14746)
inactive: [1] -0.029 | [2] -0.023 | [3] 0.017 | [4] -0.017 | [5] 0 | [6] 0.023 | [7] -0.035 | [8] -0.019 | [9] 0.062 | [10] -0.009 | [11] 0.023 | [12] 0.012 | [13] 0.077 | [14] -0.052 | [15] -0.088 | [16] 0.106 | [17] 0.032 | [18] -0.093 | [19] 0.002 | [20] 0.037

COQ9 (UniProt O75208)
Sequence of UniProt O75208 (O75208 whole entry, looked up): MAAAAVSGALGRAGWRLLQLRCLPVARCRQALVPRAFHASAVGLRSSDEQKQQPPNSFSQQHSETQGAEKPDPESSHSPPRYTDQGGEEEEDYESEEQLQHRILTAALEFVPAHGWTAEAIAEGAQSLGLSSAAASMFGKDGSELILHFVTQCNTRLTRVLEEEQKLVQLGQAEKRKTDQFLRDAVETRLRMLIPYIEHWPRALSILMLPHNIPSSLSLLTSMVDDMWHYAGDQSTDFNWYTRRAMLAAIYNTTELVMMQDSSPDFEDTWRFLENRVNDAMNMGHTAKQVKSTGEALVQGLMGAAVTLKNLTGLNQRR
inactive: [1] 0.104 | [2] 0.023 | [3] 0.015 | [4] -0.008 | [5] -0.036 | [6] 0.017 | [7] 0.007 | [8] -0.024 | [9] 0.037 | [10] 0 | [11] -0.023 | [12] 0.126 | [14] 0 | [15] -0.012 | [16] 0.002 | [17] 0.015 | [18] -0.066 | [19] -0.001 | [20] -0.101
active: [13] 0.275

DNAJC1 (UniProt Q96KC8)
Sequence of UniProt Q96KC8 (Q96KC8 whole entry, looked up): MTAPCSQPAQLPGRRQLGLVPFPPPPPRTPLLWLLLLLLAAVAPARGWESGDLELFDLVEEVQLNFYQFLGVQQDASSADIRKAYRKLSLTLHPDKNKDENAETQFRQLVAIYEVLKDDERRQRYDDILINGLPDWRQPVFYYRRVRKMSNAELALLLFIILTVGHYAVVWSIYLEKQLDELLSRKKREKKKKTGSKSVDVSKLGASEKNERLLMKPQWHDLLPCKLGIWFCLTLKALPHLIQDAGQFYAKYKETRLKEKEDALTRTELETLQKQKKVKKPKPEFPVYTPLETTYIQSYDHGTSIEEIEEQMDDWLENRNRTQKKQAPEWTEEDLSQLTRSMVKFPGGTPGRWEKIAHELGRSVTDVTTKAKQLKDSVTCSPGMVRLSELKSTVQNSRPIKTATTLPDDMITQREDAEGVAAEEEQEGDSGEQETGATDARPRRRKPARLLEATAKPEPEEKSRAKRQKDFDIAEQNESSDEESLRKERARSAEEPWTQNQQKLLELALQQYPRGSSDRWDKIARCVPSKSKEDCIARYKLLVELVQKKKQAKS
active: [18] -0.293
inactive: [1] -0.018 | [2] 0.018 | [3] -0.007 | [4] -0.048 | [5] -0.014 | [6] 0.019 | [7] 0.019 | [8] -0.009 | [9] 0.032 | [10] 0.011 | [11] -0.019 | [12] 0.006 | [13] 0.053 | [14] 0.017 | [15] -0.012 | [16] 0.067 | [17] 0.033 | [19] 0.029 | [20] -0.002

DMXL1 (UniProt Q9Y485)
Sequence of UniProt Q9Y485 (Q9Y485 whole entry, looked up): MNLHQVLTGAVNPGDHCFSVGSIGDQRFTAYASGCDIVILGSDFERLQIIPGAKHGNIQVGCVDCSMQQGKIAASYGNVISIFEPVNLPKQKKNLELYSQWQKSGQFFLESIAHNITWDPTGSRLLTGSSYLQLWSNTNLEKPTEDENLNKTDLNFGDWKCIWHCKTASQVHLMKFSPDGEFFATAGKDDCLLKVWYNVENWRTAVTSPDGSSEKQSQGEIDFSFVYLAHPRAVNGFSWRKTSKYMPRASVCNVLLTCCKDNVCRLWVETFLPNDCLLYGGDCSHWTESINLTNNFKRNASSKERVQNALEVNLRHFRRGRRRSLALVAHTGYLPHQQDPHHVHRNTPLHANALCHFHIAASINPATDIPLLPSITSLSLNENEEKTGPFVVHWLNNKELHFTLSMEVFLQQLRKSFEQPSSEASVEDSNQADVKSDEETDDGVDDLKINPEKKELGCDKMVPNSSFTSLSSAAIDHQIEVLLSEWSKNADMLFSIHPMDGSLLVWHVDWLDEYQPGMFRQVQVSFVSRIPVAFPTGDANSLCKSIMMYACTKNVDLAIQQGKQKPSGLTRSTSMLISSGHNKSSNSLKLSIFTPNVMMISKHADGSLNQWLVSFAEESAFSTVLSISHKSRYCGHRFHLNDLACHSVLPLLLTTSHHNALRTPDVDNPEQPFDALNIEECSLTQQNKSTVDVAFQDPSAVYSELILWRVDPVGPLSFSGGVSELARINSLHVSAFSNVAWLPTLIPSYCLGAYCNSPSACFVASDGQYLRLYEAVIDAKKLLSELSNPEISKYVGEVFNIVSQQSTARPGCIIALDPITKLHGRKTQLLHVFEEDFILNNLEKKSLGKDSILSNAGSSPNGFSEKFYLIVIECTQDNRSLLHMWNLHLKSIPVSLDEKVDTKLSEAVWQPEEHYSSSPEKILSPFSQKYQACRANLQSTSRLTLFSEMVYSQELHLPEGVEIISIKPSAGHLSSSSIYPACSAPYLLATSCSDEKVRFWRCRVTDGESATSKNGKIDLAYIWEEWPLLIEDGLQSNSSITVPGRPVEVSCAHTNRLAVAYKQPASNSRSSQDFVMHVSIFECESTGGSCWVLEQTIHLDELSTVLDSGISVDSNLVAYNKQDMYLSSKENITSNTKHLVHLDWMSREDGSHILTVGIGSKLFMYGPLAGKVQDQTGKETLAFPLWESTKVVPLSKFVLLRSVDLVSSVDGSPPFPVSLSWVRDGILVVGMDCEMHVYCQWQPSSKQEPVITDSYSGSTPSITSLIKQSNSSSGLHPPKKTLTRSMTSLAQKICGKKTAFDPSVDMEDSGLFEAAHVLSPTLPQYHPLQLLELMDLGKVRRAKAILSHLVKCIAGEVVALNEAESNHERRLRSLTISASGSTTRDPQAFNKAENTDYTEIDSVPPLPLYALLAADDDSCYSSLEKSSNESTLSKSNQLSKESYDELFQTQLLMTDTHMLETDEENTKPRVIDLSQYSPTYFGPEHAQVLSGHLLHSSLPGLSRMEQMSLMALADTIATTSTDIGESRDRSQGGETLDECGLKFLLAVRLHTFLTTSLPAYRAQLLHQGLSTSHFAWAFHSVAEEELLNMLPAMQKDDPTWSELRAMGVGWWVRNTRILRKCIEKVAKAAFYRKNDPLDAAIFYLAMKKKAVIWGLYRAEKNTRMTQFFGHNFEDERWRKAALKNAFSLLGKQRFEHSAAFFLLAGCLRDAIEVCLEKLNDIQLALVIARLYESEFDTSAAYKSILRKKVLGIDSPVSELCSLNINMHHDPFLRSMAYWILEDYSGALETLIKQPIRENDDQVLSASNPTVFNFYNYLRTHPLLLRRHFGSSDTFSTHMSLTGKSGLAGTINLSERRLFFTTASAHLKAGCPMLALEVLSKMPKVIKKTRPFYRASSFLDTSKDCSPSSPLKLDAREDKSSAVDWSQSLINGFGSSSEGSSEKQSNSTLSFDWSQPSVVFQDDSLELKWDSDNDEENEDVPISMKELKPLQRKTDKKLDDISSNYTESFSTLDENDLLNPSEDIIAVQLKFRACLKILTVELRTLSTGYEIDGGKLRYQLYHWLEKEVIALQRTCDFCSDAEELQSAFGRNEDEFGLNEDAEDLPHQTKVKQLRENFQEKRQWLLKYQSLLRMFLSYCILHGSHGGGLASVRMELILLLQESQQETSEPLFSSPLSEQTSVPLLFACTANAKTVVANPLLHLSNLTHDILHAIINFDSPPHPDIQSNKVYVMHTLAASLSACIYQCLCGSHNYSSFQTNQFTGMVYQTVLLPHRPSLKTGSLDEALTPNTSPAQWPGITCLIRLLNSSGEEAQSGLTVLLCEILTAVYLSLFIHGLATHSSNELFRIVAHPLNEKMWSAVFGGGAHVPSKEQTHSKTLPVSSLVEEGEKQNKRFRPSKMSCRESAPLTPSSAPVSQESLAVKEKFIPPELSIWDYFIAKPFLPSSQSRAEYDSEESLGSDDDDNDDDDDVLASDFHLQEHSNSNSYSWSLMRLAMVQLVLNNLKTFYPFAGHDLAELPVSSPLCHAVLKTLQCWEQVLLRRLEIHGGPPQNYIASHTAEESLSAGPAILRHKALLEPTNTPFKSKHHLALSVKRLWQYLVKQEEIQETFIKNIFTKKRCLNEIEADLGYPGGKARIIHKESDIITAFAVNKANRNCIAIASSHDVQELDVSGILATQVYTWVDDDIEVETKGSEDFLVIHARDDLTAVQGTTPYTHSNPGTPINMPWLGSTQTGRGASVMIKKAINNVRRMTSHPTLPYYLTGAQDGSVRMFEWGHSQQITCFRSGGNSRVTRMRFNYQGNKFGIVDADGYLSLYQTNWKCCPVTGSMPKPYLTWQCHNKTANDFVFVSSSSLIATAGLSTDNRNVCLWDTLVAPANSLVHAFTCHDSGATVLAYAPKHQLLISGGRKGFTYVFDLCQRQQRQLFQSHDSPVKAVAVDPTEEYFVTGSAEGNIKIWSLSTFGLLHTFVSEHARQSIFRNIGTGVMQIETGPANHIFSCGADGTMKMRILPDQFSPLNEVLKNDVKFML
inactive: [1] -0.02 | [2] -0.025 | [3] 0.021 | [4] -0.012 | [5] 0.016 | [6] -0.001 | [7] -0.024 | [8] 0 | [9] 0.064 | [10] -0.026 | [11] 0.024 | [12] 0.028 | [13] -0.005 | [14] 0.015 | [15] -0.06 | [16] 0.026 | [17] -0.017 | [18] -0.004 | [19] 0.002 | [20] 0.023

CTPS1 (UniProt P17812)
inactive: [1] -0.045 | [2] 0.01 | [3] -0.017 | [4] -0.015 | [5] -0.022 | [6] -0.012 | [7] 0.024 | [8] 0.004 | [9] 0.017 | [10] 0.02 | [11] -0.008 | [12] 0.016 | [13] -0.024 | [14] -0.065 | [15] -0.04 | [16] 0.026 | [17] -0.041 | [18] -0.011 | [19] 0.007 | [20] 0.021

DICER1 (UniProt Q9UPY3)
inactive: [1] -0.011 | [2] 0.037 | [3] 0.019 | [4] -0.055 | [5] 0.012 | [6] 0.044 | [7] 0.003 | [8] 0.018 | [9] 0.013 | [10] 0 | [11] -0.002 | [12] 0.05 | [13] 0.01 | [14] 0.003 | [15] -0.068 | [16] 0.021 | [17] 0.275 | [18] 0.036 | [19] 0.005 | [20] -0.018

DOK1 (UniProt Q99704)
inactive: [1] 0.023 | [2] 0.01 | [3] 0.017 | [4] 0.014 | [5] -0.029 | [6] 0.137 | [7] 0.018 | [8] 0.017 | [9] 0.014 | [10] -0.135 | [11] 0.028 | [12] 0.061 | [13] -0.027 | [14] -0.113 | [15] -0.026 | [16] 0.021 | [17] -0.055 | [18] 0.101 | [19] 0.024 | [20] 0.029

CUEDC2 (UniProt Q9H467)
Sequence of UniProt Q9H467 (Q9H467 whole entry, looked up): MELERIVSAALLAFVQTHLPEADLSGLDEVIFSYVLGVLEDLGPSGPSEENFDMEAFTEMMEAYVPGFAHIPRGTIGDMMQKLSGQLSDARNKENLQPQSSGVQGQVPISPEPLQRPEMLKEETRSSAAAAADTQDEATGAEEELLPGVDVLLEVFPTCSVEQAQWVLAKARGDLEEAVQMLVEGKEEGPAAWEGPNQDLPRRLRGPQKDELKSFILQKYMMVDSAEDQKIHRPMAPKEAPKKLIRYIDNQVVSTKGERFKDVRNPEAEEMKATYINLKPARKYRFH
inactive: [1] 0.056 | [2] 0.044 | [3] 0.001 | [4] -0.032 | [5] 0.026 | [6] -0.027 | [7] -0.014 | [8] 0.052 | [9] 0.018 | [10] -0.082 | [11] 0.06 | [12] 0.001 | [13] 0.026 | [14] 0.038 | [15] 0.027 | [16] -0.084 | [18] -0.07 | [19] 0.002 | [20] 0
active: [17] 0.694

DPM1 (UniProt O60762)
Sequence of UniProt O60762 (O60762 whole entry, looked up): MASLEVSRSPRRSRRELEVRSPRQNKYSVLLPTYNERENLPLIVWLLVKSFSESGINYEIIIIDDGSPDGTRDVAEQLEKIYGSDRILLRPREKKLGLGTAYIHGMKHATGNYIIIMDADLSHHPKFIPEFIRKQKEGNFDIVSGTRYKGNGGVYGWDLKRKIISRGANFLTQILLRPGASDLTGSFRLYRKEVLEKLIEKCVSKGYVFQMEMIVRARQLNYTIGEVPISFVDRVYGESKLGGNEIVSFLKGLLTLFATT
inactive: [1] -0.016 | [2] -0.018 | [3] -0.025 | [4] -0.027 | [5] -0.009 | [6] 0.033 | [7] 0.015 | [8] 0.006 | [9] 0.014 | [10] 0.023 | [11] 0.055 | [12] 0.004 | [13] -0.021 | [14] 0.039 | [15] 0.001 | [16] -0.012 | [17] -0.013 | [18] -0.058 | [19] 0.036 | [20] 0.028

DHRS3 (UniProt O75911)
inactive: [1] 0.064 | [2] -0.07 | [3] 0.048 | [4] -0.023 | [5] 0.034 | [6] -0.001 | [7] -0.069 | [8] -0.015 | [9] -0.046 | [10] 0.045 | [11] 0.082 | [12] 0.012 | [13] -0.01 | [14] -0.03 | [15] 0.033 | [16] -0.041 | [17] -0.061 | [18] 0.034 | [19] 0.029 | [20] 0.013
